Screening results from PubChem BioAssay.
DAX1 inh-1: inhibitors of human orphan nuclear receptor DAX1 (NR0B1). AID 504766. HEK293 Gal4-DAX1 luciferase reporter, luminescence. inhibition, % at 6.75 µM. 0.99% of 340,000 active. P51843;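 active means inhibition above the mean over all tested compounds plus 3 SD, cut at about 4.2% in these data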;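 further: 0% = DAX1-transfected cells with DMSO and 100% = empty-vector control cells with DMSO; inhibition shows as a rise in luminescence from relieved DAX1 repression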
Target sequence (P51843 207-470 limits assumed): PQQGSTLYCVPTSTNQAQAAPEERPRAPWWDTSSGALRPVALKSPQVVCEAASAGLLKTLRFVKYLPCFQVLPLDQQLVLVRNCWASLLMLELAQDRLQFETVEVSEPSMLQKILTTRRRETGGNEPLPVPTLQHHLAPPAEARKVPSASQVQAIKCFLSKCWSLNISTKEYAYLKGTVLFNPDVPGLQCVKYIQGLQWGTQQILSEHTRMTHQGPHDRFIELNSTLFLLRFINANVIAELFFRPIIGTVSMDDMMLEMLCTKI
hgDAF-12 ag: agonists of H. glycines DAF-12 nuclear receptor; HEK293 GAL4-hgDAF12 UAS-luciferase reporter, agonist luminescence; normalized to butyrate control; activation, % at 6.8 µM; 1.8% of 370,000 active; AID 687014;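 active means activation above a cutoff set at the mean of all screened compounds plus 3 SD, cut at about 10% in these data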;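 further: 0% = DMSO wells and 100% = sodium butyrate wells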
ssDAF-12 act: S. stercoralis DAF-12 activation, primary screen; HEK293 ssDAF-12/GRIP1 lit1-tk-luc reporter, luminescence; % of 3 µM dafachronic acid response; activation, % at 6.8 µM; 1% of 370,000 active;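 active means activation above the mean over all tested compounds plus 3 SD, cut at about 0.9% in these data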;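 further: 0% = DMSO-only wells and 100% = 3 µM delta7-dafachronic acid wells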
hcDAF12 agonist: H. contortus DAF-12 activation, primary screen; AID 652067; activation, % at 6.8 µM; HEK293 hcDAF-12 lit1-tk-luc reporter, luminescence; 0% DMSO, 100% Δ7-dafachronic acid; 1.4% of 370,000 active;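 active means activation above the mean of all tested compounds plus 3 SD, cut at about 5.5% in these data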;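 further: 100% = response to 3 µM Δ7-dafachronic acid high control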
DAX1 inh-2: blocks DAX1 repression of SF-1 activated StAR promoter; HEK293T StAR-luciferase reporter, SF-1/DAX-1 repression relief; AID 652010; inhibition, % at 6.8 µM; 1.1% of 370,000 active;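 active means inhibition above the mean over all tested compounds plus 3 SD, cut at about 3.6% in these data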;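 further: 0% = DAX-1 cells with DMSO and 100% = cells lacking DAX-1 with DMSO; higher inhibition means more luminescence from relief of DAX-1 repression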
Numbers without * were called inactive. Only some compounds are listed: those with a hit (about 4.1% of all), similar ones and a draw of the others.

`Clc1cccc(/C=N\Nc2nccs2)c1` gave DAX1 inh-1 1, hgDAF-12 ag 11*, ssDAF-12 act 0.9*, hcDAF12 agonist 4 and DAX1 inh-2 2.
`Cc1ccc(C(=O)NCC(=O)Nc2ccc3c(c2)CCC3)cc1C` gave DAX1 inh-1 1, hgDAF-12 ag 3, ssDAF-12 act 0, hcDAF12 agonist 0 and DAX1 inh-2 1.
Clc1ccc(-c2nc3ccccc3nc2-c2ccccc2)cc1 was read as DAX1 inh-1 0, hgDAF-12 ag -4, ssDAF-12 act -1, hcDAF12 agonist 6.1* and DAX1 inh-2 0.
Screening COCCSc1nnc(NC(=O)c2ccc3c(c2)OCO3)s1 returned DAX1 inh-1 3, hgDAF-12 ag 3, ssDAF-12 act 0, hcDAF12 agonist -1 and DAX1 inh-2 1.
Screening O[C@@H](Cc1ccccc1)[C@@H](/C=C/c1ccccc1)N(Cc1ccccc1)Cc1ccccc1 returned hgDAF-12 ag 3, ssDAF-12 act 0, hcDAF12 agonist 0 and DAX1 inh-2 1.
`Cc1ccccc1C(=O)Nc1cccc(NC(=O)c2ccccc2[N+](=O)[O-])c1` gave DAX1 inh-1 -1, hgDAF-12 ag 1, ssDAF-12 act 1, hcDAF12 agonist -1 and DAX1 inh-2 0.
Cc1cc(C(=O)CN2C(=O)NC3(CCCCC3)C2=O)c(C)n1Cc1ccco1 was read as DAX1 inh-1 7.1*, hgDAF-12 ag 11*, ssDAF-12 act 2.6*, hcDAF12 agonist 4 and DAX1 inh-2 4.0*.
`COc1cccc(NCc2cc(=O)oc3cc(-c4ccccc4)c(O)cc23)c1` gave DAX1 inh-1 0, hgDAF-12 ag 1, ssDAF-12 act -1, hcDAF12 agonist 3 and DAX1 inh-2 0.
`Cc1cc2nc(N3CCN(C(=O)c4ccco4)CC3)sc2cc1C` gave DAX1 inh-1 1, hgDAF-12 ag 2, ssDAF-12 act -1, hcDAF12 agonist -1 and DAX1 inh-2 3.
OCCNCc1ccc(-c2ccccc2)cc1 was read as DAX1 inh-1 0, hgDAF-12 ag 3, ssDAF-12 act -1, hcDAF12 agonist 3 and DAX1 inh-2 0.
`O=C1OCC(CO)(CO)N=C1NNc1ccccc1[N+](=O)[O-]` gave DAX1 inh-1 5.2*, hgDAF-12 ag 3, ssDAF-12 act -1, hcDAF12 agonist 3 and DAX1 inh-2 0.
For Cc1cc(C)nc(-n2ncc3c2CCCC3=O)n1 the results were DAX1 inh-1 5.4*, hgDAF-12 ag 0, ssDAF-12 act -1, hcDAF12 agonist -3 and DAX1 inh-2 0.
`O=C(O)c1cccc2c1C(=O)N(Cc1ccccc1)C2` gave DAX1 inh-1 0, hgDAF-12 ag 1, ssDAF-12 act 1.2*, hcDAF12 agonist -1 and DAX1 inh-2 1.
`O=C(COC(=O)COc1ccc2ccccc2c1)NCC(F)(F)F` gave DAX1 inh-1 0, hgDAF-12 ag 0, ssDAF-12 act -1, hcDAF12 agonist 5.6* and DAX1 inh-2 0.
Screening O=C(Nc1ccccc1)c1ccn[nH]1 returned DAX1 inh-1 4.3*, hgDAF-12 ag 8, ssDAF-12 act 0, hcDAF12 agonist 5 and DAX1 inh-2 2.
For CCOC(=O)/C(C#N)=C/Nc1ccccc1OC(F)(F)F the results were hgDAF-12 ag 2, ssDAF-12 act 1.5*, hcDAF12 agonist -1 and DAX1 inh-2 -1.
Screening NC(=O)c1ccccc1OCCOCCOCCOc1ccccc1C(N)=O returned DAX1 inh-1 1, hgDAF-12 ag -1, ssDAF-12 act -1, hcDAF12 agonist -1 and DAX1 inh-2 1.
`COc1ccc(CCN2CN(S(=O)(=O)c3ccc(C)cc3)c3nc4ccccc4nc32)cc1OC` gave DAX1 inh-1 1, hgDAF-12 ag -2, ssDAF-12 act -1, hcDAF12 agonist 1 and DAX1 inh-2 0.
`O=C(NCC(=O)N(CCN1CCOCC1)C(C(=O)NC1CCCC1)c1cccs1)c1ccco1` (stereo not drawn) gave DAX1 inh-1 4.7*, hgDAF-12 ag 3, ssDAF-12 act -1, hcDAF12 agonist 1 and DAX1 inh-2 1.
Screening COc1ccc(NC(=S)NCCc2ccc(S(N)(=O)=O)cc2)c(OC)c1 returned DAX1 inh-1 0, hgDAF-12 ag 7, ssDAF-12 act -1, hcDAF12 agonist 0 and DAX1 inh-2 0.
